Experimental data taken from PubChem BioAssay AID488815 (Broad Institute, 2010).
Potency and affinity values are given separately. Inconclusive results are not listed. Active and inactive are the calls of the source. How the calls were made is not given here.

molecular target: CAAX prenyl protease 1 (Saccharomyces cerevisiae (strain ATCC 204508 / S288c)) (UniProt P47154); experiment: yeast CAAX protease Ste24 inhibition – biochemical, S. cerevisiae, plate reader, cherry-pick, dose response (AID 488815); conditions: series mostly up to 10 µM
Sequence (P47154 whole entry, looked up): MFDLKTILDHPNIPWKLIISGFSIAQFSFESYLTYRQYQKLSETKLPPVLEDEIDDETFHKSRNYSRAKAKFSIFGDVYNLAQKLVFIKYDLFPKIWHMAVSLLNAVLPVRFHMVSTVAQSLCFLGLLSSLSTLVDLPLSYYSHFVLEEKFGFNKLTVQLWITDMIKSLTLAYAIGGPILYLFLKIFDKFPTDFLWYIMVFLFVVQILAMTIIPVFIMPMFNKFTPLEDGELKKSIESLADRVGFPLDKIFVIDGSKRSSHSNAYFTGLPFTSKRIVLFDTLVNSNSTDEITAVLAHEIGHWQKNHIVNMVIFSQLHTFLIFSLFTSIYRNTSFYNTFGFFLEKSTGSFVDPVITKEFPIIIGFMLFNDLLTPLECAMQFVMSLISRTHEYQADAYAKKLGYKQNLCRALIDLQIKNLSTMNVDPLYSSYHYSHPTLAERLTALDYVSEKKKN

outcome, inactive:
CC1CCN(C(=O)c2cc3nc(-c4ccccc4)cc(-c4ccccc4)n3n2)CC1
C=C(C)C1(O)OC(=O)C=C1OC (stereo not given)
COc1ccc(C(=O)/C=C/c2ccc(OC)cc2OC)c(O)c1
CCCCNC(=S)NNC(=O)CCn1cc(C)cn1
COC(C/C=C/[C@@H](O)[C@H](C)OCc1ccccc1)OC
Cc1ccccc1NS(=O)(=O)c1ccc(C(=O)NCC(c2ccccc2)N(C)C)cc1 (stereo not given)
COc1cc2c(cc1OC)C(C)N(C(=O)c1cc3c(=O)oc4ccc(C)cc4c3s1)CC2 (stereo not given)
Cc1cc(C(=O)N/N=C/c2c3ccccc3cc3ccccc23)n[nH]1
CCOC(=O)c1c(NC(=O)COc2ccccc2F)sc2c1CC(C)(C)NC2(C)C
COc1ccc(-n2c(SCc3ccc([N+](=O)[O-])cc3)nnc2-c2ccc(C)cc2)cc1
CC(=O)c1c(C)oc2ccc(NS(=O)(=O)c3ccc(C(=O)O)cc3)cc12
CC1(c2ccc(OCC#N)cc2)C=C(c2ccc(OCC#N)cc2)n2nc(C(F)(F)F)nc2N1 (stereo not given)
COc1cc(-c2nc3ccccn3c2/N=C/c2cc(OC)c(OC)c(OC)c2)ccc1O
CC(C)CC(=O)NC(=S)Nc1ccc(S(=O)(=O)Nc2nccs2)cc1
Cc1cc(N)c2cc(NC(=O)/C=C/c3ccccc3Cl)ccc2n1
CC(C)c1cccc(OCC(=O)Nc2ccc(S(=O)(=O)Nc3ccccn3)cc2)c1
O=C(O)c1ccc2cccc(Cl)c2c1O
CCn1cc(/C=C(\NC(=O)c2ccccc2F)C(=O)N2CCOCC2)c2ccccc21
COc1ccc(C2CC(c3ccccc3)=NN2C(=O)c2ccc(Cl)c([N+](=O)[O-])c2)cc1 (stereo not given)
O=C(COC(=O)c1ccccc1Cc1ccccc1)NC1CCS(=O)(=O)C1 (stereo not given)
COc1ccc(OCC(=O)NS(=O)(=O)c2ccc(Cl)cc2)cc1
O=C1CCN(Cc2ccccc2)CCN1[C@H](CSc1ccccc1)Cc1ccccc1
Cc1ccc(C2(COC(=O)C(C)C)CO2)c(OC(=O)C(C)C)c1 (stereo not given)
COc1cccc2sc3ccc(C#CC4(O)CCCCC4)cc3c(=O)c12
Cc1ccc(S(=O)(=O)Nc2ccccc2C(=O)NCC2CCCO2)cc1 (stereo not given)
CC1CCc2c(sc(NC(=O)COC(=O)c3ccccc3NCc3ccco3)c2C#N)C1 (stereo not given)
CC1=NN(c2ccccc2)C(=O)/C1=C\c1ccc(Br)s1
O=S(=O)(c1ccccc1)c1nc(-c2ccco2)oc1N1CCCCC1
CC(=O)N1c2ccc([N+](=O)[O-])cc2NC(=O)CC1C (stereo not given)
COc1ccc(S(=O)(=O)N(CC(=O)N2CCCC2)Cc2ccccc2)cc1
COc1ccccc1-n1c(-c2ccccc2)c[nH]c1=S
Nc1c(C(=O)Nc2cccc(C(=O)O)c2)sc2nc3c(cc12)CCCC3
N#Cc1c(OCC(=O)c2ccccc2)nc2c(c1-c1ccco1)CCc1ccccc1-2
O=C1CCCC(O)=C1N=Nc1ccc2ncsc2c1
Nc1nonc1-n1nnc(C(=O)N/N=C/c2ccoc2)c1CSc1ccccc1
CN(C(=O)COC(=O)c1cn(-c2ccccc2)nc1-c1ccccc1)C1CCS(=O)(=O)C1 (stereo not given)
O=C(Nc1ccc2c(c1)CCC2)c1ccccc1Br
CCCCn1c(=O)[nH]c(=O)c2c1nc(-c1ccc(OC)c(Br)c1)n2CC(C)C
COC(C/C=C/[C@H](O)[C@H](C)OCc1ccccc1)OC
O=C(c1cnc2n(c1=O)CCS2)N1CCN(C(c2ccccc2)c2ccc(Cl)cc2)CC1 (stereo not given)
